Assay outcomes from PubChem.
ALOX12 inh: inhibitors of human 12S-lipoxygenase ALOX12 | Potency, µM (series often up to 108 µM), for inactives: top-dose activity change, negative = inhibition, usual class: inhibitors | purified 12hLO, xylenol orange hydroperoxide absorbance | 580,000 tested, 1.1% active | AID 1671190 | P18054
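Hydroperoxide product was detected by ferrous iron/xylenol orange as the 573 to 405 nm absorbance ratio. Arachidonic acid at 40 uM (final) was turned over for 30 min at room temperature by 150 nM human 12hLO, pH 7.0 Hepes buffer, after 15 min compound preincubation.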
DT40 TDP1 no CPT: qHTS for Inhibitors of human tyrosyl-DNA phosphodiesterase 1 (TDP1): qHTS in cells in absence of CPT; Potency, µM (doses to about 46.2 µM), inactives show at the highest dose activity change, negative = growth inhibition, actives largely listed as inhibitors; AID 686978, 2013; DT40 Tdp1-/- hTDP1 cells, no CPT, ATP luminescence, 48 h; 420,000 tested, 15% active; further: nearly all actives have a fitted effect of over 55% in size
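Luminescent ATP content (CellTiter-Glo) served as the growth readout. Knockout chicken DT40 cells expressing human TDP1 were exposed to compounds without camptothecin for a minimum 48 hr at 37 °C.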
RORgamma inh: ROR gamma (mouse) transcription inhibition; P51450; Drosophila S2 Gal4-RORgamma UAS-luciferase reporter, 20 h; Potency, µM (titrated, usually from 53.6 µM), without a hit: at the highest dose activity change, negative = inhibition, actives largely listed as inhibitors; 310,000 tested, 5.4% active; further: nearly all actives have a fitted effect of over 60% in size
Target sequence (P51450 whole entry, looked up, the tested form may be a part): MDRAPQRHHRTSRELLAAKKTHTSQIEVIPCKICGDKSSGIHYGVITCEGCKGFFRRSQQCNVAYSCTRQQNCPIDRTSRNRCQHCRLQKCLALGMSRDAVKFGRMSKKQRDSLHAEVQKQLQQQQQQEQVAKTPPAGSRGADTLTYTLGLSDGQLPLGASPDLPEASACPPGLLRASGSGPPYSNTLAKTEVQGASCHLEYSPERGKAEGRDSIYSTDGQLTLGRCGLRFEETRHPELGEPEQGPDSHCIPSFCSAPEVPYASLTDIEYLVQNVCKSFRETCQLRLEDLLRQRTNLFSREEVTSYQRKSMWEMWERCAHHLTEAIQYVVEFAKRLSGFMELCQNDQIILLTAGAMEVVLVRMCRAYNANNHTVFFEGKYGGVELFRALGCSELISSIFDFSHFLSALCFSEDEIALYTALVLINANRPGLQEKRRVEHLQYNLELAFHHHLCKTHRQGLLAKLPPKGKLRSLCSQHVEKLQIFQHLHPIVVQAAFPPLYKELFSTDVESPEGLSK
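Stably transfected Drosophila Schneider cells are the test system, with ROR gamma fused to Gal4 and luciferase under UAS control; luminescence is read after 20 hr of 700 uM copper sulfate induction at ambient temperature.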
DT40 TDP1 CPT: growth inhibition of DT40 Tdp1-/-;hTDP1 cells with camptothecin (screen for TDP1 inhibitors); AID 686979; Potency, µM (series often up to 46.2 µM), for inactives: at the highest dose activity change, negative = growth inhibition, actives largely listed as inhibitors; chicken DT40 Tdp1-/-;hTDP1 cells + 20 nM CPT, ATP luminescence, 48 h; 420,000 tested, 12% active; further: nearly all actives have a fitted effect of over 55% in size
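Chicken DT40 Tdp1-/- cells complemented with human TDP1, 400 cells/well, exposed to compounds plus 20 nM camptothecin for at least 48 h at 37 C; viability read as ATP content by CellTiter-Glo luminescence.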
Gal4-VP16 FLuc: inhibits Gal4-VP16 luciferase reporter, ROR gamma counter-screen; Drosophila S2 Gal4-VP16 UAS-luciferase, luminescence, 20 h; Potency, µM (highest dose often 53.6 µM), inactives show top-dose activity, negative = inhibition, most hits filed as inhibitors; 310,000 tested, 3.5% active;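 further: Gal4-VP16 expression switched on by copper sulfate through the metallothionein promoter; nearly all actives have a fitted effect of over 50% in size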
ELG1 DNA repair: inhibitors of ELG1-dependent DNA repair in HEK293T cells; 330,000 tested, 2.3% active; Potency, µM (top dose mostly 46.1 µM), for inactives: top-dose activity change, negative = inhibition, most hits filed as inhibitors; HEK293T ELG1-luciferase reporter, luminescence, 16 h; DNA damage induced by 5-fluorouridine; further: nearly all actives have a fitted effect of over 55% in size
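5-Fluorouridine DNA damage + compound/DMSO, 2,000 cells/well, 16 h, 37 °C/5% CO2. ONE-Glo, 30 min RT, luminescence. Readout = decrease in reporter signal.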
* marks the source's active call; other numbers are inactive results; [ ] = dose if it differs, or a comment. An excerpt weighted towards active compounds, which were near 15% of everything screened. The call rests on the fitted dose curve; in most records, active means well fitted curve in the direction sought with a large enough effect; inconclusive means small, poorly fitted or top-dose-only effect, or another doubt; inactive means no such curve, though single readings can be large; an effect the other way counts as inactive or inconclusive. On the % scale 0 is the no-effect control and ±100 the full control effect; potency means the concentration at half of the fitted maximal effect.

For COc1cccc(CN(C(=O)c2oc3ccc(Br)cc3c2C)C2CCS(=O)(=O)C2)c1 (centres undefined) the results were ALOX12 inh -23%, DT40 TDP1 no CPT 16µM* and DT40 TDP1 CPT 15µM*.
CC(=O)N1CCN(S(=O)(=O)c2cccc(C(=O)NC3CC3)c2)CC1 was read as ALOX12 inh 93%, DT40 TDP1 no CPT 1%, DT40 TDP1 CPT 23% and ELG1 DNA repair inconclusive.
For CCOC(=O)C1CCN(C(c2cccnc2)c2c(NC(=O)c3ccco3)sc(C)c2C)CC1 (centres undefined) the results were ALOX12 inh -6%, DT40 TDP1 no CPT 1.8µM*, RORgamma inh 19%, DT40 TDP1 CPT 1.6µM*, Gal4-VP16 FLuc 6% and ELG1 DNA repair 15µM*.
CCOC(=O)c1ccc(NC(=S)Nc2cccc(C)n2)cc1 was read as ALOX12 inh inconclusive, DT40 TDP1 no CPT inconclusive, RORgamma inh 0.89µM*, DT40 TDP1 CPT inconclusive, Gal4-VP16 FLuc inconclusive and ELG1 DNA repair 8%.
`COc1cccc(S(=O)(=O)N2CC(n3cc(C(=O)NCc4ccncc4)nn3)C2)c1` gave ALOX12 inh 5%.
Screening Cc1ccccc1Cn1c(-c2cncs2)nc2ccccc21 returned ALOX12 inh 0%, DT40 TDP1 no CPT inconclusive, RORgamma inh -2%, DT40 TDP1 CPT inconclusive, Gal4-VP16 FLuc 10% and ELG1 DNA repair inconclusive.
For Cc1ccc(NC(=O)CN2C(=O)NC3(CCCCC3C)C2=O)cc1S(=O)(=O)N1CCOCC1 (centres undefined) the results were ALOX12 inh -1%, DT40 TDP1 no CPT 23µM* and DT40 TDP1 CPT inconclusive.
Screening COc1cc(/C=C2/C(=N)N3C=CSC3=NC2=O)ccc1OCCCOc1ccccc1C returned ALOX12 inh 9%, DT40 TDP1 no CPT inconclusive, RORgamma inh 4.5µM*, DT40 TDP1 CPT inconclusive, Gal4-VP16 FLuc 2.8µM* and ELG1 DNA repair inconclusive.
Screening COc1ccc(Cn2c(C3CCN(C(=O)c4ccccc4Cl)CC3)n[nH]c2=O)cc1 returned ALOX12 inh -16%.
For CCOCC(=O)N[C@@H]1CN(Cc2ccccc2)C[C@H]1CN(C)C the results were ALOX12 inh 40%.
For CN(C)Cc1cn([C@H]2CO[C@H]3[C@@H]2OC[C@H]3O)nn1 the results were ALOX12 inh -4%[176 µM].
C=CCn1c(C)cc(C(=O)COC(=O)c2ccc(N)c([N+](=O)[O-])c2)c1C was read as ALOX12 inh 4%, DT40 TDP1 no CPT 16µM*, RORgamma inh 22%, DT40 TDP1 CPT 18µM*, Gal4-VP16 FLuc inconclusive and ELG1 DNA repair inconclusive.
CCC(=O)C1=C(c2ccccc2)N(C(=O)CC)n2c(nnc2-c2ccccc2)S1 was read as ALOX12 inh 3%, DT40 TDP1 no CPT -20% and DT40 TDP1 CPT inconclusive.
CCCCOC(=O)c1c(C)oc2ccc(NS(=O)(=O)c3ccc4c5c(cccc35)C(=O)N4)cc12 was read as ALOX12 inh inconclusive, DT40 TDP1 no CPT 18µM*, RORgamma inh 25%, DT40 TDP1 CPT inconclusive, Gal4-VP16 FLuc -2% and ELG1 DNA repair inconclusive.
Screening Cc1sc2nc(CN(Cc3cccs3)C(=O)NC3CCCCC3)[nH]c(=O)c2c1C returned ALOX12 inh 0%, DT40 TDP1 no CPT inconclusive, RORgamma inh 1%, DT40 TDP1 CPT 23µM*, Gal4-VP16 FLuc -10% and ELG1 DNA repair 9.2µM*.
Screening CC(CN1CCOCC1)OC(=O)C(c1ccccc1)c1ccccc1 (centres undefined) returned ALOX12 inh inconclusive, DT40 TDP1 no CPT -15%, RORgamma inh 2%, DT40 TDP1 CPT -7%, Gal4-VP16 FLuc -6% and ELG1 DNA repair 0%.
For Cc1cc(C)nc(NC(N)=NCCc2ccccc2)n1 the results were ALOX12 inh -11%, DT40 TDP1 no CPT 2.9µM* and DT40 TDP1 CPT 2.6µM*.
C[C@@]12CCC=C[C@H]1[C@H](c1ccc(/C=C/c3ccccc3)cc1F)N(Cc1ccccc1)C2=O was read as ALOX12 inh inconclusive, DT40 TDP1 no CPT 21µM*, RORgamma inh -3%, DT40 TDP1 CPT 15µM*, Gal4-VP16 FLuc 1% and ELG1 DNA repair 0%.
